Screens from PubChem BioAssay.
An excerpt weighted towards active compounds, which were near 12% of everything screened.
BAZ2B inh – inhibitors of human BAZ2B bromodomain. AlphaScreen BAZ2B-H3K14Ac peptide displacement. Potency, µM (titrated, usually from 114 µM), for inactives: at the highest dose activity change, negative = inhibition, most hits filed as inhibitors. AID 504333. 360,000 tested, 4.4% active; note: potency is the fitted concentration of half-maximal effect; % is set by controls: 0 for no effect and ±100 for the full control effect; nearly all actives have a fitted effect of over 60% in size
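AlphaScreen luminescence quantifies BAZ2B engagement of H3K14Ac peptide; the protein and biotinylated peptide are both at 50 nM final, buffer PBS pH 7.4 with 0.01% Tween-20, all steps at room temperature.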
JMJD2A Tudor inh – blocks the human JMJD2A Tudor domain. O75164. AlphaScreen JMJD2A-Tudor / H3K4me3 peptide binding. Potency, µM (titrated, usually from 114 µM), for inactives: at the highest dose activity change, negative = inhibition, usual class: inhibitors. 390,000 tested, 4.4% active; note: potency is the fitted concentration of half-maximal effect; % is set by controls: 0 for no effect and ±100 for the full control effect; nearly all actives have a fitted effect of over 50% in size
HP1b chromo inh – blocks HP1-beta chromodomain binding to methylated histone tails; P83916; AlphaScreen HP1-beta / biotin-H3K9me3 peptide binding; Potency, µM (doses to about 114 µM), for inactives: at the highest dose activity change, negative = inhibition, most hits filed as inhibitors; 390,000 tested, 0.56% active; note: potency is the fitted concentration of half-maximal effect; nearly all actives have a fitted effect of over 70% in size
Target sequence (P83916 whole entry, looked up): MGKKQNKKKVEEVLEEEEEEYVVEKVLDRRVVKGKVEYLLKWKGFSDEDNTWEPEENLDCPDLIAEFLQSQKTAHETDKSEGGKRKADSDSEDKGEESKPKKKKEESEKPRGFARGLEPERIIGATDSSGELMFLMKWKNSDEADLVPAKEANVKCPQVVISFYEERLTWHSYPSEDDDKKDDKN
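Compound inhibition of the preformed complex between 50 nM HP1-beta and 50 nM biotinylated H3K9me3 peptide was read by AlphaScreen. Buffer was PBS pH 7.4 with 0.01% Tween-20. Incubations ran 30 min at room temperature, with 10 ug/mL donor/acceptor beads.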
PI5P4K alpha inh – PI5P4K alpha (human) kinase inhibition. AID 652105. PI5P4Kalpha enzyme, ADP-Glo luminescence, 60 min; stronger effect = lower value. max response, %. 330,000 tested, 1.2% active; active = max response of -50% or lower; inconclusive = between -30% and -50%; inactive = -30% or higher; note: value at the top dose of about 77 µM; % is set by controls: 0 for no effect and ±100 for the full control effect
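ADP-Glo luminescence end-point after a 60 min room-temperature kinase reaction. PI5P4Kalpha and substrate in HEPES pH 7.4 buffer with EGTA, 0.1% CHAPS and 5% DMSO; ATP at 5 microM final.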
G9a inh – inhibitors of human histone lysine methyltransferase G9a | G9a H3K9 monomethylation, AlphaScreen, 2 h | 350,000 tested, 8.8% active | Potency, µM (top dose mostly 102 µM), for inactives: at the highest dose activity, negative = inhibition, actives largely listed as inhibitors; note: potency is the fitted concentration of half-maximal effect; % is set by controls: 0 for no effect and ±100 for the full control effect; nearly all actives have a fitted effect of over 75% in size
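Step 1: enzyme (final 20 nM) with compound, 15 min RT. Step 2: substrate peptide 500 nM and SAM 20 uM, 2 h RT. Step 3: anti-H3K9me1 antibody and AlphaScreen beads, 10 min, then plate read.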
PLK1 PBD inh – inhibitors of human PLK1 polo-box domain binding; Plk1 PBD binding of FITC phosphopeptide, fluorescence polarization; Potency, µM, for inactives: max response, negative = inhibition, usual class: inhibitors; P53350; 360,000 tested, 2.8% active; note: potency is the fitted concentration of half-maximal effect; series mostly up to about 57 µM; % is set by controls: 0 for no effect and ±100 for the full control effect; nearly all actives have a fitted effect of over 65% in size
Target sequence (P53350 whole entry, looked up, the tested form may be a part): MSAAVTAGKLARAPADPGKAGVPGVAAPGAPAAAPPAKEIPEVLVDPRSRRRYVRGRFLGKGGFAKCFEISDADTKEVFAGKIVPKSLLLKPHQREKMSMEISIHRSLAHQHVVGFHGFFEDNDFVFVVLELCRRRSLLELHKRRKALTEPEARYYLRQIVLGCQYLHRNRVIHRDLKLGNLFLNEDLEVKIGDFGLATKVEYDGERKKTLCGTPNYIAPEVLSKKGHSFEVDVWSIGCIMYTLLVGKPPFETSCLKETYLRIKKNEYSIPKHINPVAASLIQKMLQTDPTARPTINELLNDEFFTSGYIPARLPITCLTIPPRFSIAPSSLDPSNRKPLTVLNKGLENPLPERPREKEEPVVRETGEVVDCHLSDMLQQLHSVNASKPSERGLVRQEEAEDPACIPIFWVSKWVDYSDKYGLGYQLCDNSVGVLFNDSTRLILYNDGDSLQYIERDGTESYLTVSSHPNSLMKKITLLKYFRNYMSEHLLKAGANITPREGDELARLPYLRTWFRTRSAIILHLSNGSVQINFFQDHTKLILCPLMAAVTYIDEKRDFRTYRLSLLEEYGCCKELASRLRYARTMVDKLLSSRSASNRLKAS
Starred values were filed as active, the others as inactive; ! = a repeat was not active; [ ] = remark or other dose. Unless noted, calls come from the whole dose curve; as a rule, active = well fitted curve in the direction sought with a large enough effect; inconclusive = small, poorly fitted or top-dose-only effect, or another doubt; inactive = no such curve, though single readings can be large; an effect the other way counts as inactive or inconclusive.

How did NC(=O)Nc1ccc(Nc2ccccc2)cc1 do in these assays?
BAZ2B inh: inconclusive; JMJD2A Tudor inh: -35%; HP1b chromo inh: -9%; PI5P4K alpha inh: -30; G9a inh: 56µM*; PLK1 PBD inh: 3%

What do the screens show for `CC1CCCC(C)N1/N=C/C=C/c1ccccc1[N+](=O)[O-]` (stereo not drawn)?
BAZ2B inh: 22µM*; JMJD2A Tudor inh: 40µM*; HP1b chromo inh: 28µM*; PI5P4K alpha inh: 4; G9a inh: 32µM*; PLK1 PBD inh: -6%

What do the screens show for `C/C(=N\NC(=O)c1sccc1C)c1cccnc1`?
BAZ2B inh: -15%; JMJD2A Tudor inh: -5%; HP1b chromo inh: 33%; PI5P4K alpha inh: 2; G9a inh: 16%; PLK1 PBD inh: -8%

Results for COC(=O)c1cccc(NC(=O)c2nsc3ccccc23)c1 ?
BAZ2B inh: 19%; JMJD2A Tudor inh: -2%; HP1b chromo inh: 31%; G9a inh: 4.5µM*

What do the screens show for `O=C1C(CCCNC(=S)NCc2ccccc2)NC(=S)N1Cc1ccccc1` (stereo not drawn)?
BAZ2B inh: inconclusive; JMJD2A Tudor inh: -31%; HP1b chromo inh: -3%; PI5P4K alpha inh: 1; G9a inh: 50µM*; PLK1 PBD inh: -7%

What do the screens show for `Cc1ccc(NCc2nnc(SCC(=O)Nc3cccc(O)c3)n2CC2CCCO2)c(C)c1` (stereo not drawn)?
BAZ2B inh: inconclusive; JMJD2A Tudor inh: inconclusive; HP1b chromo inh: -8%; PI5P4K alpha inh: -6; G9a inh: 56µM*; PLK1 PBD inh: 2%

How did Cc1onc(-c2ccccc2)c1C(=O)NC(=S)NNC(=O)c1ccc(O)cc1O do in these assays?
BAZ2B inh: 22µM*; JMJD2A Tudor inh: 79µM*; HP1b chromo inh: -15%; PI5P4K alpha inh: -18; G9a inh: inconclusive; PLK1 PBD inh: inconclusive

How did CCCc1cc(=O)oc2cc(C)cc(OC(C)C(=O)NCc3ccncc3)c12 (stereo not drawn) do in these assays?
BAZ2B inh: -18%; JMJD2A Tudor inh: -10%; HP1b chromo inh: 70%; PI5P4K alpha inh: 1; G9a inh: 9%; PLK1 PBD inh: -17%

How did N#C/C(=C/c1ccc(C(=O)O)cc1)C(=O)NCc1ccccc1 do in these assays?
BAZ2B inh: -4%; JMJD2A Tudor inh: -12%; HP1b chromo inh: 17%; G9a inh: inconclusive; PLK1 PBD inh: -1%

How did Cc1ccc(S(=O)(=O)c2ccc([N+](=O)[O-])o2)cc1 do in these assays?
JMJD2A Tudor inh: inconclusive; HP1b chromo inh: -14%; PI5P4K alpha inh: 6; PLK1 PBD inh: 0.84µM*

How did COc1ccc(NC(=O)C(c2ccccc2F)n2c(=O)c(-c3ccco3)nc3ccccc32)cc1 (stereo not drawn) do in these assays?
PI5P4K alpha inh: -15; PLK1 PBD inh: 4%

What do the screens show for `COc1ccc(/C=N/NC(=O)COc2cccc3ccccc23)c(C(=O)O)c1OC`?
BAZ2B inh: inconclusive; JMJD2A Tudor inh: -16%; HP1b chromo inh: 11%; PI5P4K alpha inh: -12; G9a inh: 14µM*; PLK1 PBD inh: -19%

What do the screens show for `Cc1ccc(S(=O)(=O)Nc2ccccc2C(=O)Nc2nc(-c3ccc(F)cc3)cs2)cc1`?
BAZ2B inh: 9%; JMJD2A Tudor inh: inconclusive; HP1b chromo inh: -8%; PI5P4K alpha inh: -10; G9a inh: 0%[59 µM]; PLK1 PBD inh: 27µM*

Results for COc1ccccc1CNc1ncnc2c1c(-c1ccccc1)cn2-c1cccc(C)c1 ?
BAZ2B inh: inconclusive; JMJD2A Tudor inh: -17%; HP1b chromo inh: 24%; G9a inh: -9%[59 µM]

Results for CCc1nnc2sc(-c3cc(-c4ccccc4)nc4ccccc34)nn12 ?
BAZ2B inh: 2%; JMJD2A Tudor inh: -17%; HP1b chromo inh: 34%; G9a inh: -10%[12.7 µM]; PLK1 PBD inh: -7%

Results for CCOC(=O)/C=C1\CC(C(=O)OCC)Oc2c(OC)cccc21 (stereo not drawn) ?
JMJD2A Tudor inh: inconclusive; HP1b chromo inh: 22%; PI5P4K alpha inh: inconclusive; G9a inh: 32µM*; PLK1 PBD inh: inconclusive

Results for Cc1c(NC(=O)c2ccc(C(C)(C)C)cc2)cccc1[N+](=O)[O-] ?
BAZ2B inh: 2%; JMJD2A Tudor inh: -12%; HP1b chromo inh: 14%; PI5P4K alpha inh: 16; G9a inh: 17%; PLK1 PBD inh: -1%

Results for COc1cccc(C(c2c(C)[nH]n(-c3ccccc3)c2=O)c2c(C)[nH]n(-c3ccccc3)c2=O)c1OC ?
BAZ2B inh: inconclusive; JMJD2A Tudor inh: inconclusive; HP1b chromo inh: -39%; PI5P4K alpha inh: 1; G9a inh: inconclusive; PLK1 PBD inh: 12µM*

What do the screens show for `O=C(Nc1ccc(Cl)cc1Cl)c1n[nH]c(Cn2cncn2)n1`?
BAZ2B inh: 56µM*; JMJD2A Tudor inh: inconclusive; HP1b chromo inh: 28%; PI5P4K alpha inh: 2; G9a inh: 18%[12.7 µM]; PLK1 PBD inh: -4%

How did N#Cc1c(N)nc(SC2CCCCC2=O)c(C#N)c1-c1ccco1 (stereo not drawn) do in these assays?
JMJD2A Tudor inh: -10%; HP1b chromo inh: 32%; PI5P4K alpha inh: -28; PLK1 PBD inh: -21%

How did CN1CCCCC1CCN1c2ccccc2Sc2ccc(S(C)=O)cc21 (stereo not drawn) do in these assays?
BAZ2B inh: -21%; JMJD2A Tudor inh: -20%; HP1b chromo inh: 14%; PI5P4K alpha inh: 4; G9a inh: 5.6µM*!; PLK1 PBD inh: -12%

How did CC(=O)CC[N+](C)(C)C do in these assays?
JMJD2A Tudor inh: -1%; HP1b chromo inh: 79µM*; PI5P4K alpha inh: -6; PLK1 PBD inh: -15%

What do the screens show for `CCN(CC)CCN1C(=O)C(=O)/C(=C(/O)c2c(C)[nH]c(C(=O)OC)c2C)C1c1ccco1` (stereo not drawn)?
BAZ2B inh: -36%; JMJD2A Tudor inh: inconclusive; HP1b chromo inh: 14%; G9a inh: inconclusive; PLK1 PBD inh: -3%

What do the screens show for `CCN(CC)c1ccc(N)cc1`?
BAZ2B inh: 32µM*; JMJD2A Tudor inh: 18µM*; HP1b chromo inh: 13µM*; PI5P4K alpha inh: -6; G9a inh: -4%[0.501 µM]; PLK1 PBD inh: 4%

What do the screens show for `COc1cc(/C=N/NC(=O)C(=O)NCC2CCCO2)ccc1O` (stereo not drawn)?
BAZ2B inh: 10%; JMJD2A Tudor inh: -23%; HP1b chromo inh: 50%; PI5P4K alpha inh: 5; G9a inh: 11%[59 µM]; PLK1 PBD inh: -20%

Results for CS(=O)(=O)Nc1cccc(C(=O)OCCCOc2ccc(F)cc2)c1 ?
BAZ2B inh: 0%; JMJD2A Tudor inh: -9%; HP1b chromo inh: 45%; PI5P4K alpha inh: 5; G9a inh: 13%; PLK1 PBD inh: -1%

What do the screens show for `O=C1CSC(=S)N1/N=C/C=C/c1ccccc1`?
BAZ2B inh: inconclusive; JMJD2A Tudor inh: inconclusive; HP1b chromo inh: inconclusive; PI5P4K alpha inh: -63*; G9a inh: 40µM*; PLK1 PBD inh: inconclusive

How did CCCNC(=O)Cn1ncc2c3ccccc3n(CCC)c2c1=O do in these assays?
BAZ2B inh: 1%; JMJD2A Tudor inh: 4%; HP1b chromo inh: 32%; G9a inh: 4%[59 µM]

Results for S=C(c1ccc(N2CCOCC2)cc1)N1CCCCC1 ?
BAZ2B inh: 7%; JMJD2A Tudor inh: -6%; HP1b chromo inh: 9%; PI5P4K alpha inh: -5; G9a inh: -5%[59 µM]; PLK1 PBD inh: -15%
